# Results reported in PubChem BioAssay (NCI).
# This is part of a sample that, as a whole, favours compounds with a hit. Of some 79,000 tested, about 15% had one in any assay. Values without a mark were called inactive. Calls of active or inactive are those of the source. Cut-off read from the data, not from the text of the source: active = growth inhibition above about 70%; inactive = the rest.
# Tests used:
# [1] = NCI Yeast Anticancer Drug Screen. Data for the rad50 strain (AID 155);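 note: 0% = growth of vehicle-only cultures of the same strain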; details: S. cerevisiae rad50 strain growth inhibition; at 50.0 µM; stronger effect = higher value
# How it was run: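 Yeast carrying a defined DNA repair defect were exposed to test compounds, and growth was compared with vehicle-treated controls to give percent inhibition.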
# [2] = NCI Yeast Anticancer Drug Screen. Data for the mec2-1 strain (AID 157); details: S. cerevisiae mec2-1 strain, at 50.0 µM, stronger effect = higher value
# How it was run: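 Readout is yeast growth inhibition, normalised to vehicle-treated controls, in the mec2-1 strain exposed to compound.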
# [3] = NCI Yeast Anticancer Drug Screen. Data for the sgs1 mgt1 strain (AID 161);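 note: 0% = growth of cultures given vehicle only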; details: S. cerevisiae sgs1 mgt1 strain, at 50.0 µM, stronger effect = higher value
# How it was run: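 This yeast growth screen uses a strain with defined DNA-repair lesions; compound-treated growth is compared with vehicle-treated growth.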
# [4] = NCI Yeast Anticancer Drug Screen. Data for the cln2 rad14 strain (AID 165);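 note: 0% = growth equal to vehicle treated cultures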; details: S. cerevisiae cln2 rad14 strain, at 50.0 µM, stronger effect = higher value
# How it was run: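 Relative to vehicle controls, growth inhibition of compound-treated cln2 rad14 yeast was recorded.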
# [5] = NCI Yeast Anticancer Drug Screen. Data for the bub3 strain (AID 167); details: S. cerevisiae bub3 mutant strain, at 50.0 µM, stronger effect = higher value
# How it was run: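 Compounds were applied to a genetically altered yeast strain carrying a cell-cycle control defect. Growth inhibition was scored against vehicle-treated controls.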
# [6] = NCI Yeast Anticancer Drug Screen. Data for the mlh1 rad18 strain (AID 175); details: S. cerevisiae mlh1 rad18 strain growth inhibition; at 50.0 µM; stronger effect = higher value
# How it was run: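 Test agents were incubated with a yeast strain of defined genotype (DNA damage repair defect). Inhibition of growth was derived by comparison with vehicle-exposed cultures.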
SMILES,growth inhibition [1],growth inhibition [2],growth inhibition [3],growth inhibition [4],growth inhibition [5],growth inhibition [6]
CC(C)CCc1ccc(O)cc1,5%,-10.9%,-27.2%,-31.9%,0.65%,-5.15%
CCOC(=O)c1cc(CC)[nH]c(=O)c1C#N,-19.1%,8.05%,-11.3%,-32.7%,5.4%,2.3%
S=C1SCCCN1c1ccccc1,-6.35%,-4.05%,-4.9%,-14.5%,-9.6%,-20%
COc1ccc2c(c1)NC(c1ccccc1C(=O)O)c1cccn1-2 (stereo unspecified),0.55%,-20.9%,12.3%,5.75%,23.6%,5.6%
O=C(O)CS(=O)(=O)Cc1ccccc1,-12.7%,-9.85%,-9.25%,-60.6%,-7.9%,-6.5%
Cc1ccc(SC(F)(F)C(F)C(F)(F)F)cc1 (stereo unspecified),-4.65%,-3.6%,-7.75%,9.45%,7.9%,-1.1%
C=CCNC(=S)N/C=C(/C#N)C(=O)OC,1.85%,-9.75%,-16.5%,21.6%,-8%,15.7%
CC(=O)CC(=O)Nc1cccc(NC(=O)CC(C)=O)c1,-16.4%,8.45%,-10.6%,3.85%,-5.8%,-20.6%
CC1(O)CCC(O)CC1CC[N+](C)(C)[O-] (stereo unspecified),7.35%,1.3%,8.8%,4.75%,3.3%,5.55%
Cc1ccc([N+](=O)[O-])cc1S(=O)(=O)O,24.4%,13.2%,21.8%,11.7%,20%,2.45%
Cc1[nH]c(=O)nc2nc3ccc(Cl)cc3c(NCCNCCO)c12,-37.5%,-42.4%,24.1%,3.5%,-0.9%,-43.6%
OC(c1ccccc1)(c1ccccc1)C(O)(c1ccccc1)c1ccccc1,4.3%,6.25%,19.5%,-16.2%,-3.35%,33.4%
COc1ccc(N)c(C(O)CCNC(C)=O)c1 (stereo unspecified),-20.1%,-23.2%,-25.9%,-7.5%,-43.5%,-38.8%
O=C1CCc2cc3c(cc21)CC1(Cc2cc4c(cc2C1)CCCC4)C3,-28.4%,-8.8%,-22.2%,-18.1%,17.2%,-20.3%
O=C(c1cc([N+](=O)[O-])cc([N+](=O)[O-])c1)N1CCCC1,-45.8%,-20.7%,-2.75%,-25.1%,16.4%,9.2%
COC1c2ccccc2C(C)(C)c2nc3ccccc3cc21 (stereo unspecified),-1.05%,-10%,-4.6%,-38%,1.6%,-3.1%
Cc1ccccc1C1OC2=C(Nc3ccc([N+](=O)[O-])cc3N2)C1=O (stereo unspecified),37.5%,21.4%,38%,20.2%,27.2%,45.6%
COc1ccc(/C=C2\CCC/C(=C\c3ccc(O)c(CN4CCCCC4)c3)C2=O)cc1,89.2% (active),85.5% (active),91.2% (active),83% (active),89.1% (active),91.2% (active)
C(=C\c1ccc(-c2ccccc2)cc1)/c1ccc(-c2ccccc2)cc1,-16.2%,-19.9%,4.4%,-5.3%,-16.7%,-16.4%
S=c1ncnc2cc3[nH][nH]cc3cc12,1.95%,2.5%,-5.35%,-33.5%,-7.95%,-2.25%
NC(=S)N/N=C1\C(=O)N(CCc2ccccc2)C(=O)C1C(=O)NCCc1ccccc1 (stereo unspecified),-16.4%,-27.7%,-35.6%,14.1%,-5.8%,-15.2%

SMILES,growth inhibition [1],growth inhibition [2],growth inhibition [3],growth inhibition [4],growth inhibition [5],growth inhibition [6]
O=Cc1ccccc1Cl,28%,12.9%,16.8%,-15.2%,10.9%,13.8%
COc1ccc(/C=C2\CCC(CCN(C)C)(C3=CCCC3)C2=O)cc1 (stereo unspecified),2.1%,-6.6%,15%,18.1%,-14.4%,9.4%
COc1ccc(-c2c3nc(c(-c4ccc(OC)cc4)c4[n-]c(c(-c5ccc(OC)cc5)c5nc(c(-c6ccc(OC)cc6)c6[n-]c2c2ccccc62)-c2ccccc2-5)c2ccccc42)-c2ccccc2-3)cc1.[Zn+2],-21.1%,-18.7%,-29.9%,6.75%,16.6%,-22.1%
N/N=C(/CC(O)(C(F)(F)F)C(F)(F)F)c1ccccc1,-10.8%,-24.9%,-13.9%,-3.7%,3%,2.65%
NCC(O)CN,-13.8%,-0.75%,-2.75%,-8.2%,-0.55%,1.45%
O=C(Cc1ccc(Cl)cc1)c1ccccc1Cl,2.8%,2.75%,-1%,1.7%,-5.65%,4.4%
CCC(C)(CCC(C)C)c1ccncc1 (stereo unspecified),-3.45%,9.3%,-0.05%,-8.45%,-0.75%,3.05%
NC(=O)COC(=O)c1c(Cl)nc2sccn12,7.55%,5.1%,-13.9%,4.75%,24.6%,19.1%
CCCCCCCC/C=C\CCCCCCCC(=O)OC(C)CC(=O)N(C)C (stereo unspecified),-18.1%,-23.4%,10.6%,-6.55%,-11.6%,3.95%
CCCCCCCOC(=O)C(CC)CC,6.8%,-6.45%,5.45%,2.85%,2.65%,6.45%
COc1ccc(-c2cc3cc(OC)c(OC)cc3c[n+]2C)cc1OC,28.3%,5.4%,5.6%,16.1%,-2.3%,-0.55%
CC(=O)NC1C(OCC(=O)NCCNc2ccc([N+](=O)[O-])c3[nH]c4ccccc4c(=O)c23)C(O)C(CO)OC1(C)OCc1ccccc1 (stereo unspecified),-3.9%,-39.9%,-25.6%,8.65%,-18.4%,-3.4%
CC(C)N(C(=O)c1cccc(C(=O)N(C(C)C)C(C)C)c1)C(C)C,12.7%,2.45%,0.25%,11.3%,16.9%,33.4%
CCCC(/C=N/Nc1ccc([N+](=O)[O-])cc1[N+](=O)[O-])=C\c1ccccc1,-12.1%,-29.2%,10.6%,-22.9%,27.1%,-50%
COc1ccccc1NC(=O)Cc1nc(=O)[nH]c(=O)[nH]1,-13.3%,-37.7%,3.5%,-0.35%,-4.95%,-9.55%
Oc1cccc(N2CCN(c3cccc(O)c3)CC2)c1,2.45%,-26.9%,3.7%,9.15%,5.85%,-15%
CCCC(C)C(=O)O (stereo unspecified),23.1%,-1.95%,4%,23.1%,28.8%,19.9%
CC1OC(OC2CCc3c(O)c4c(c(O)c3C2)C(=O)c2ccccc2C4=O)CC(N)C1O (stereo unspecified),5.25%,8.9%,5.85%,14.8%,-1.85%,-2.15%
CC(NC(=O)C(=O)c1ccccc1)c1ccccc1 (stereo unspecified),10.4%,-2.95%,-13.6%,20.1%,27.4%,-12.2%
CC[N+](C)(CC)Cc1ccccc1[N+](=O)[O-],-32.8%,-47.3%,-25.9%,2.85%,-38.8%,-28.6%
